A number with no mark means an inactive call. Inconclusive results are not listed. Entries that show only a call come without a potency. Active and inactive are the calls of the source. Calls follow the shape of the dose curve; as a rule, active = well fitted curve in the direction sought with a large enough effect; inconclusive = small, poorly fitted or top-dose-only effect, or another doubt; inactive = no such curve, though single readings can be large; an effect the other way counts as inactive or inconclusive.
How the values were obtained:
[1] = target: Cytochrome P450 3A4 (Homo sapiens) (UniProt P08684); assay: qHTS Assay for Activators of Cytochrome P450 3A4 (AID 885); also: nearly all actives have a fitted effect of over 65% in size; also: potency is read from the fitted curve at half-maximal effect
Chain of Cytochrome P450 3A4 (Homo sapiens) (P08684 whole entry, looked up): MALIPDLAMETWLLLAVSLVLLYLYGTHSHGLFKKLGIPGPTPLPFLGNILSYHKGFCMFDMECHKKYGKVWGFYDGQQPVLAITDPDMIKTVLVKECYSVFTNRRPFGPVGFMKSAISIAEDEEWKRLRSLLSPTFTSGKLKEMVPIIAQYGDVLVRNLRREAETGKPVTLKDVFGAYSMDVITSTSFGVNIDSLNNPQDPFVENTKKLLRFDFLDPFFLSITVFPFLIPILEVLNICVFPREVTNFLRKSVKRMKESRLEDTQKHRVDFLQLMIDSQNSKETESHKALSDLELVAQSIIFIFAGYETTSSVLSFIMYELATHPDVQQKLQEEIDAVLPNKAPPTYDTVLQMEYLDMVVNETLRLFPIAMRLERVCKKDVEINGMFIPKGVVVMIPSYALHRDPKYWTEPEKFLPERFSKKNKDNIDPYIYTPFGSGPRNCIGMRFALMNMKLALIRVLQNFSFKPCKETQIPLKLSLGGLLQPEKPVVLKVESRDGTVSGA
Outline: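 20nM CYP3A4 + 25uM Luciferin-PPXE (=KM), 200mM KPO4; cpd 10 min RT; NADPH regen, 60 min RT; stop w/ detection buffer, 20 min; luminescence. Normalized to 57 uM ketoconazole.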

[2] = target: Cytochrome P450 3A4 (Homo sapiens) (UniProt P08684); assay: qHTS Assay for Inhibitors and Substrates of Cytochrome P450 3A4 (AID 884); also: nearly all actives have a fitted effect of over 50% in size; also: potency is read from the fitted curve at half-maximal effect
Outline: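 20 nM human CYP3A4 with 25 uM Luciferin-PPXE (at KM) in 200 mM KPO4, preincubated 10 min with compound; NADPH regeneration started a 60 min RT reaction. Luciferin detected by luminescence, normalized to 57 uM ketoconazole as full inhibition.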

[3] = Confirmation and Secondary Assay for Modulators of Hemoglobin Beta Chain Splicing at IVS2 654 locus (AID 910);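 also: per-well total GFP intensity by laser scanning cytometry after 2-day treatment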
Outline: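 HeLa cells stably carrying EGFP interrupted by mutant beta-globin IVS2-654 intron (CMV-driven) were treated with compound for 2 days at 37C; corrected splicing was scored as total peak GFP intensity per well (488 nm excitation, 500-520 nm emission).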

[4] = Confirmation and Secondary Assay for Modulators of Hemoglobin Beta Chain Splicing at IVS2 705 locus (AID 930);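 also: HeLa cells stably expressing the EGFP-705 splicing reporter; GFP fluorescence per well restored by corrected splicing of the IVS2-705 intron in EGFP; series mostly up to about 46 µM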
Outline: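 Splice-correction reporter: EGFP cDNA split by beta-globin intron 2 bearing the 705 mutation, stably in HeLa. Compound incubation 2 days, 37C; fluorescent objects 5-250 µm summed per well.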

[5] = target: Alpha-galactosidase (Coffea arabica) (UniProt Q42656); assay: Counterscreen for Glucocerebrosidase Inhibitors: qHTS Assay for Coffee Bean alpha-Galactosidase at pH 4.5 (AID 957); also: series mostly up to about 77 µM
Chain of Alpha-galactosidase (Coffea arabica) (Q42656 whole entry, looked up): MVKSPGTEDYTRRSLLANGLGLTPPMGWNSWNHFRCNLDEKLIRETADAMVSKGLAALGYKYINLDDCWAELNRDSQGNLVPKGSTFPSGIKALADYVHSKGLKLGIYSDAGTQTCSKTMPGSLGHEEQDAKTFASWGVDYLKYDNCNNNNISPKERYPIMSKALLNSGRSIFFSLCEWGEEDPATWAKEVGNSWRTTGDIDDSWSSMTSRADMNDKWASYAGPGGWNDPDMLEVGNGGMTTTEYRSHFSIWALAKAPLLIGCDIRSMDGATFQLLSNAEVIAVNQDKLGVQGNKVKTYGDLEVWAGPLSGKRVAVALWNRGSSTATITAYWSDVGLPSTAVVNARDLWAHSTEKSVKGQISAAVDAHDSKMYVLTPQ
Outline: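 Coffee bean alpha-galactosidase 2 nM, substrate 4-MU-alpha-Gal 80 uM, pH 4.5 citrate/Tween-20, 20 min RT. Cpd titration 0.7 nM–77 uM. Stop pH 10, fluorescence 365/440 nm; Hill-equation AC50.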

[6] = target: Alpha-galactosidase (Coffea arabica) (UniProt Q42656); assay: Counterscreen for Glucocerebrosidase Inhibitors: qHTS Assay for Coffee Bean alpha-Galactosidase at pH 5.9 (AID 998)
Outline: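 Green coffee bean enzyme (2 nM final) was incubated with compounds (0.7 nM–77 uM) and 4-methylumbelliferyl alpha-D-galactopyranoside (80 uM) in citrate buffer pH 5.9, 20 min at room temperature. High-pH stop; fluorescence 365/440 nm; AC50 from Hill fits.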

[7] = target: Cytochrome P450 2D6 (Homo sapiens) (UniProt P10635); assay: qHTS Assay for Inhibitors and Substrates of Cytochrome P450 2D6 (AID 891); also: potency is read from the fitted curve at half-maximal effect; nearly all actives have a fitted effect of over 60% in size
Chain of Cytochrome P450 2D6 (Homo sapiens) (P10635 whole entry, looked up): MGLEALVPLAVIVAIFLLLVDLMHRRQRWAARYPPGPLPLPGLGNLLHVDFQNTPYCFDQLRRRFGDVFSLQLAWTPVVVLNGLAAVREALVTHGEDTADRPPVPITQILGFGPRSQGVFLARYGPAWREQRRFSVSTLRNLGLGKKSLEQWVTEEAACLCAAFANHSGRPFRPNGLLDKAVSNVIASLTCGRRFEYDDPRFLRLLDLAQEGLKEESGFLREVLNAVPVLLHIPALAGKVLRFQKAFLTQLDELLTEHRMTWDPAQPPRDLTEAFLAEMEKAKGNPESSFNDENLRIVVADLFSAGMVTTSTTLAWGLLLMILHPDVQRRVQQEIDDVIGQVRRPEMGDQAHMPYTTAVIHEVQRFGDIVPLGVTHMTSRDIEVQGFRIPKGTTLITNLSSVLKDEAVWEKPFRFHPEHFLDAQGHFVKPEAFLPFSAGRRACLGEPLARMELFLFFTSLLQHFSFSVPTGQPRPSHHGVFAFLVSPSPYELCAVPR
Outline: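 Human CYP2D6 (5 nM) with 30 uM Luciferin-ME EGE (at Km) in 100 mM KPO4, compound preincubated 10 min, then NADPH regeneration system for 60 min at room temperature. Luciferin read by luminescence; normalized to 1.43 uM quinidine.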

[8] = target: Cytochrome P450 2C19 (Homo sapiens) (UniProt P33261); assay: qHTS Assay for Inhibitors and Substrates of Cytochrome P450 2C19 (AID 899); also: potency is read from the fitted curve at half-maximal effect; nearly all actives have a fitted effect of over 60% in size
Chain of Cytochrome P450 2C19 (Homo sapiens) (P33261 whole entry, looked up): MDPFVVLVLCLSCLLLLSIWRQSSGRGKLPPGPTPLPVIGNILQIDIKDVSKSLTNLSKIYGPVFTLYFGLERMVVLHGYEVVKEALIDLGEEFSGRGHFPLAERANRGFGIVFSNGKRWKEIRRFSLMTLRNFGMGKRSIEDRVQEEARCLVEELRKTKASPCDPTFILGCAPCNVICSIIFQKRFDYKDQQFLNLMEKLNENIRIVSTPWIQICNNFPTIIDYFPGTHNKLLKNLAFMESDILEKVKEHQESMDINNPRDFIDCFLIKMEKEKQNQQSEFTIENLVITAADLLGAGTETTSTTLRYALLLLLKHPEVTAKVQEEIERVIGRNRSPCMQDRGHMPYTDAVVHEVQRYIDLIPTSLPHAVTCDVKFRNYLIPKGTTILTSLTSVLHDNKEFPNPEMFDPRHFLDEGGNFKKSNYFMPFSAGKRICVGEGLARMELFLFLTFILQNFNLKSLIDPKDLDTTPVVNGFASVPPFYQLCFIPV
Outline: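 Human CYP2C19 (5nM) with Luciferin-H EGE at 10uM (its KM) in 50mM KPO4 was preincubated with compound for 10 min at 37C. NADPH regeneration started a 60 min 37C reaction. Luciferin was read by luminescence, normalized to 57uM ketoconazole.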

CC(=O)Oc1ccc2c(c1)CCC1C2CC[C@]2(C)C(OC(C)=O)CCC12 (some centres undefined)
Potency [1]: inactive

BrC1C(Br)C(Br)C(Br)C(Br)C1Br (centres undefined)
Potency [1]: inactive

CN(C)C1C(=O)C(C(N)=O)=C(O)[C@@]2(O)C(=O)C3=C(O)c4c(O)cccc4[C@](C)(O)C3C(O)C12 (some centres undefined)
Potency [2]: inactive | Potency [3]: inactive | outcome [4]: inactive

COc1cc(C(=O)OC2CC[C@]3(C)C4CCC5[C@]6(O)CC(O)[C@]7(O)C(CN8CC(C)CCC8[C@]7(C)O)[C@]6(O)C[C@@]53O[C@]24O)cc(OC)c1OC (some centres undefined)
Potency [1]: inactive

CCCN1[C@H](C(=O)OC)C[C@@H]2CC[C@@H](O)C[C@@H]21
Potency [1]: inactive

CC1(C)C(=O)C=C[C@]2(C)C1CC(=O)[C@]1(C)C2CC[C@@]2(C)C(c3ccoc3)OC(=O)C3O[C@@]321 (some centres undefined)
Potency [1]: inactive

CCCCCCCC/C=C\CCCCCCCC(N)=O
Potency [1]: inactive

O=C(OCC1CO1)C1CCCCC1C(=O)OCC1CO1 (centres undefined)
Potency [1]: inactive

CN1[C@@H]2CC[C@H]1CC(NC(=O)c1nn(C)c3ccccc13)C2 (some centres undefined)
Potency [2]: inactive | outcome [5]: inactive | outcome [6]: inactive

CC(C)C(C)/C=C/C(C)C1CCC2C3=CCC4CC(=O)CC[C@@]4(C)C3CC[C@]21C (some centres undefined)
Potency [1]: 25.1 µM (active)

C=CCc1cc(OC)c2c(c1OC)OCO2
Potency [2]: 7.94 µM (active) | Potency [1]: inactive | Potency [3]: inactive | outcome [4]: inactive

COC1C=CC23c4cc5c(cc4CN(CC2O)C3C1)OCO5 (centres undefined)
Potency [1]: inactive

OC[C@@H]1O[C@@H](n2cnc3cncnc32)[C@@H](O)[C@H]1O
Potency [2]: inactive | outcome [5]: inactive | outcome [6]: inactive

CC(C)CCCC1(C)C=Cc2c(O)c3c(c(CCC(C)C)c2O1)OC12C(CC4CC1C(C)(C)OC2(CCC(C)C(=O)O)C4O)C3=O (centres undefined)
Potency [2]: inactive | Potency [3]: inactive | outcome [4]: inactive

CC[C@]1(O)CC(O[C@@H]2CC(N(C)C)C(O)C(C)O2)c2c(cc3c(c2O)C(=O)c2c(O)ccc(O)c2C3=O)C1C(=O)OC (some centres undefined)
Potency [2]: inactive | Potency [3]: inactive | outcome [4]: inactive

COC(=O)[C@H]1[C@H](c2ccccc2)C(=O)[C@@]2(O)c3ccccc3O[C@@]12c1ccccc1
activity change, positive = activation [1]: -48.2% [at 11.4 µM]

CCC(C(=O)C(C)C(O)C(C)CCc1ccc(C)c(O)c1C(=O)O)C1OC(CC)(C2CC[C@@](O)(CC)C(C)O2)CC1C (some centres undefined)
Potency [1]: inactive

[O-]/[N+](=N\O)c1ccccc1
Potency [1]: inactive

C[C@@H]1Cc2ccccc2N1NC(=O)c1ccc(Cl)c(S(N)=O)c1 (some centres undefined)
Potency [1]: inactive

C=C(CO)C1Cc2c(ccc3c2OC2COc4cc(OC)c(OC)cc4C2C3=O)O1 (centres undefined)
Potency [1]: inactive

COc1cc2c(cc1OC)[C@@H]1C(=O)c3ccc4c(c3OC1CO2)CC(C(C)C)O4 (some centres undefined)
Potency [2]: 25.1 µM (active) | Potency [1]: inactive | Potency [3]: inactive | outcome [4]: inactive

c1ccc(CN2CCC3(CCc4ccccc43)CC2)cc1
Potency [2]: inactive | Potency [7]: 0.0063 µM (active) | Potency [8]: 2.51 µM (active)

COc1cc2c(cc1OC)[C@@H]1C(=O)c3ccc(OC)c(CC=C(C)C)c3OC1CO2 (some centres undefined)
Potency [2]: 3.16 µM (active) | Potency [1]: inactive | Potency [3]: inactive | outcome [4]: inactive

CC(=O)[C@]1(O)CC[C@@H]2[C@H]3C[C@@H](C)C4=CC(=O)CC[C@@]4(C)[C@H]3[C@@H](O)C[C@]21C
activity change, positive = activation [1]: -33% [at 11.4 µM]

CC(=O)c1c(O)c(C)c(O)c2c1OC1=CC(=O)C(C(C)=O)C(=O)C12C (centres undefined)
Potency [1]: inactive

COC(=O)[C@@H]1[C@@H](O)[C@@]2(O)c3c(OC)cc(OC)cc3O[C@@]2(c2ccc(OC)cc2)[C@H]1c1ccccc1
activity change, positive = activation [1]: -35.6% [at 11.4 µM]

COC(=O)[C@H]1C[C@H]2CC[C@H](O)C[C@H]2N1CC1CC1
Potency [1]: inactive

CC(=O)OC1CCC2C3CCc4cc(O)ccc4C3CCC12C (centres undefined)
Potency [1]: inactive

CC(C)=CCC1=C(O)c2ccccc2C(=O)C1=O
Potency [1]: inactive

CC(C)=CCCC1(C)C=Cc2c(O)c3c(c(CC=C(C)C)c2O1)OC12C(CC4CC1C(C)(C)OC2(C/C=C(/C)C(=O)O)C4O)C3=O (centres undefined)
Potency [2]: inactive | Potency [3]: inactive | outcome [4]: inactive

Cc1ncc(CN2CC=C(c3ccccc3)CC2)c(N)n1
Potency [1]: inactive

From PubChem BioAssay (NCATS)
